Data: paper PMC10163288
Only a sample is shown. No count for the full screen is at hand. Values without a mark were called inactive.

B1: il10ra_site1_normal_mot_HHH_b1_04693_000000238_0001_19_36_H_._HHH_b2_06085_af2_0001_0000700026_0000002_0 (protein)
chain: SSSSSDQELYELIRELIELLLEGDEEEIERLEEEIEKLAKELNNRVLLFVARAARRLQEKSSSSS
B2: il10ra_site1_sap_20_mot_HHH_b1_08622_000000192_0001_23_40_H_._HHH_b2_06485_0001_0000100001_0000003_0_0001_af2pred_0001 (protein)
chain: SSSSSEFEEAIKAARESIEHALRLGDDEKVEQALRLLERLARDANDEEAEKFIEEVEELLSSSSS
B3: il10ra_site1_sap_11_mot_HHH_b1_00456_000000263_0001_1_17_H_._HHH_b2_06141_0001_0000200005_0000001_0_0001_af2pred_0001 (protein)
chain: SSSSDIAERLVELALEAARLAAERGDPEAVRRALEQAEHLAKLNNNPELEEEVKELEEELSSSSS
B4: il10ra_site1_sap_15_mot_HHH_b1_00814_af2_000000078_0001_43_57_H_._HHH_b2_00250_af2_0001_0000100010_0000001_0_0001_af2pred_0001 (protein)
chain: SSSSSRSAEEAIRRLLRAAKQLEDEERLKLAIRDALAAAEFLGNEELVEELRKILEELRSSSSSS
B5: il10ra_site1_sap_28_mot_HHH_b2_01776_000000118_0001_38_52_H_._HHH_b1_02755_0001_0000100001_0000001_0_0001_af2pred_0001 (protein)
chain: SSSSDEELLEHLLRALKQVVELGDEERAKLTIKFIKRLAELHNDEEVEKRLRELEELVEELSSSS
B6: il10ra_site1_normal_mot_HHH_b1_02809_af2_000000277_0001_40_57_H_._HHH_b1_00768_af2_0001_0000200008_0000001_0 (protein)
chain: SSSSSSDANETAARLIRAAYRGDEELFEELREELEELIERYGDPRLRLALQFAEALFRELSSSSS
B7: il10ra_site1_sap_22_mot_HHH_b1_00169_000000276_0001_1_18_H_._HHH_b1_00842_0001_0000200007_0000001_0_0001 (protein)
chain: SSSSDEEREELYEILEEVIKLASEGDEEEFEELVREAEELAKELGNWVVRHVLELLRRDLSSSSS
B8: il10ra_site1_normal_mot_HHH_b2_01397_000000078_0001_23_39_H_._HHH_b2_08075_0001_0000300026_0000002_0_af2pred_0001 (protein)
chain: SSSSDERVKLTLRFAEALAKHGDRRAVELLLRAARQLAERDGDEELEELIEEVEERVRELLSSSS
B9: il10ra_site1_normal_mot_HHH_b1_05357_000000034_0001_23_39_H_._HHH_b1_03625_af2_0001_0000700020_0000001_0 (protein)
chain: SSSSSDEKEVTHILIQAYAAANHGNPEEAEELLKEAKEIAEEINNERLKLSIEKVEEILRSSSSS
B10: il10ra_site1_sap_13_mot_HHH_b2_00943_af2_000000149_0001_1_17_H_._HHH_b1_02941_af2_0001_0000200003_0000001_0_0001 (protein)
chain: SSSSDVSREAYELSRRAAELHSEGNPEEARELLEEAEELLREAGDRVILHNVEYVLELLNSSSSS
B11: il10ra_site1_sap_14_mot_HHH_eva_0266_af2_000000000_0001_3_18_H_._HHH_b1_03321_0001_0000100001_0000001_0_0001 (protein)
chain: SSSSYEELKKLIERITRALREGNREEAQELIERVEELAEERNDWSARFVARVLQEALEANSSSSS
B12: il10ra_site1_normal_mot_HHH_b2_00475_000000107_0001_44_57_H_._HHH_b2_03520_0001_0000600038_0000001_0 (protein)
chain: SSSSDEEEVSHLLFRALELLFRGDKEEAEELVEEAKEIAEESNDPELQRYVEIAEHFVKAHSSSS
B13: il10ra_site1_normal_mot_HHH_b2_08186_000000021_0001_43_56_H_._HHH_b1_00125_0001_0000100002_0000001_0 (protein)
chain: SSSSSSDLEEEIEELLEELKQISDPERFAEVARRVLRLIYELGDEELLQELWEILKRLSSSSSSS
B14: il10ra_site1_normal_mot_HHH_b1_05670_000000169_0001_1_19_H_._HHH_b2_02857_0001_0000400035_0000001_1 (protein)
chain: SSSSDEDYRRAKELIELIVELLREGNPEEAKKVLEELRELAEENNNPVLEWSVRLLEEDINSSSS
B15: il10ra_site1_sap_27_mot_HHH_b1_05870_000000031_0001_1_20_H_._HHH_b2_06019_af2_0001_0000100004_0000001_0_0001 (protein)
chain: SSSSSDIEELLREAEELAEEGDPEEAARLLLEALKLIYERQDKELLQELWEVVRRVAEISSSSSS
B16: il10ra_site1_sap_19_mot_HHH_b2_03220_af2_000000223_0001_23_40_H_._HHH_b1_07213_0001_0000100001_0000001_0_0001 (protein)
chain: SSSSDEEQEELLRLLRKLVELLLRGDKEEAERLARELLELAEELNDEKVVHVVEDLEKTVSSSSS
B17: il10ra_site1_sap_24_mot_HHH_b2_00475_000000107_0001_44_57_H_._HHH_b1_04576_0001_0000500027_0000001_0_0001 (protein)
chain: DLLELAFELQRRQGTPPEDVIRALLYLAHAANDPERVELLEEVLKLLEDGDPERAEELLKEASKR
B18: il10ra_site1_sap_20_mot_HHH_b1_07100_000000193_0001_1_18_H_._HHH_b2_05849_0001_0000400035_0000001_0_0001_af2pred_0001 (protein)
chain: SSSSSERLELTIKFIEFLLEQGDPEAAKRLARAAAQIAKKDGDEELLRRIEELLEEAEELLSSSS
B19: il10ra_site1_normal_mot_1cde5897893f3d1588f92be3b001cdf2_0001_af2_000000130_0001_54_65_H_._HHH_b2_05871_0001_0000300015_0000001_1_af2pred_0001 (protein)
chain: SSSSSDEEVEERVEELLERLHHVDPKEAAQLLHEAARLAAELDNPELLELVFEAAEEVISSSSSS
B20: il10ra_site1_sap_30_mot_HHH_b1_02809_af2_000000277_0001_40_57_H_._HHH_b1_05733_0001_0000200016_0000002_0_0001 (protein)
chain: SSSSSEASRRIYELLRRIVELHHEGNPEEARELIEEAKELAEEAGDRVLLWVIEWLERLVNSSSS
B21: il10ra_site1_sap_21_mot_HHH_b1_04771_000000013_0001_40_56_H_._HHH_b1_05247_0001_0000500023_0000001_0_0001 (protein)
chain: SSSSDQEEELVRAAIRLIEQLIKNGNPEAARMILWAAEKLAKEINNPELLEELEELKELLNSSSS
B22: il10ra_site1_normal_mot_a6c796b944619e241e020fd597ddb6da_0001_af2_000000092_0001_15_31_H_._HHH_b2_01778_af2_0001_0000100002_0000002_0_af2pred_0001 (protein)
chain: SSSSSSSEEEQEVHALIFFARISDNEDAAKISLELAKKIAEEINNEELREEIEELEKELSSSSSS
B23: il10ra_site1_normal_mot_HHH_b2_01705_af2_000000069_0001_44_57_H_._HHH_b1_04218_af2_0001_0000400020_0000001_0 (protein)
chain: SSSSSSDSEELLEEAEELLKEIKDPEERTEVYRKFAEELVELGDREAIERLSELFIRASSSSSSS
B24: il10ra_site1_sap_19_mot_HHH_b1_00992_000000182_0001_23_40_H_._HHH_b1_02574_0001_0000200023_0000001_0_0001 (protein)
chain: SSSSDEEEELVRAALRLAEQAYENGDPEAAKRLLWAAEFLAREIGDEELEELVERVEEKISSSSS

These binders were tested against il10ra, Q13651 (assay: yeast display titration).
Chain of il10ra, Q13651 (Q13651 whole entry): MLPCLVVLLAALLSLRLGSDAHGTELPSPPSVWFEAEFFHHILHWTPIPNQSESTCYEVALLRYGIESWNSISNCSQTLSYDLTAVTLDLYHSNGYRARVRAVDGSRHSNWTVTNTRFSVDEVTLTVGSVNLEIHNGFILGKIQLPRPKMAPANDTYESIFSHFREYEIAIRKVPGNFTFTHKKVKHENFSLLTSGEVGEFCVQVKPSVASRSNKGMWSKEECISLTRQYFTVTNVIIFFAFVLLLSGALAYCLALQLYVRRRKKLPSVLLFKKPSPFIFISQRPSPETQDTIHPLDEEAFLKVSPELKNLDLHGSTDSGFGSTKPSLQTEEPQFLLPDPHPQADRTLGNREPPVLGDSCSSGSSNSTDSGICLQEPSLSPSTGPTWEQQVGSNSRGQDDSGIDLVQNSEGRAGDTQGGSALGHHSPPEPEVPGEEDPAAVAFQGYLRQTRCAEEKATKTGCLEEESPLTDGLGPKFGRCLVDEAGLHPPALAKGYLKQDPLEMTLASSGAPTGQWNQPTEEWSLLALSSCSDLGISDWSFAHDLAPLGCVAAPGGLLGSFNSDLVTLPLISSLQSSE
For B1, the “apparent Kd” value was “no binding seen”. B2 was tested, and the “apparent Kd” value was “no binding seen”. B3 was tested, and the “apparent Kd” value was “no binding seen”. In the case of B4, the “apparent Kd” value is reported as “no binding seen”. For B5, the “apparent Kd” value was “no binding seen”. B6 was tested, and the “apparent Kd” value was “no binding seen”. For B7, the “apparent Kd” value was “no binding seen”. For B8, the “apparent Kd” value was “no binding seen”. B9 was tested, and the “apparent Kd” value was “no binding seen”. For B10, the “apparent Kd” value was “no binding seen”. In the case of B11, the “apparent Kd” value is reported as “no binding seen”. With B12 the “apparent Kd” value was “no binding seen”. B13 was tested, and the “apparent Kd” value was “no binding seen”. In the case of B14, the “apparent Kd” value is reported as “no binding seen”. For B15, the “apparent Kd” value was “no binding seen”. With B16 the “apparent Kd” value was “no binding seen”. In the case of B17, the “apparent Kd” value is reported as “no binding seen”. B18 was tested, and the “apparent Kd” value was “no binding seen”. B19 was tested, and the “apparent Kd” value was “no binding seen”. For B20, the “apparent Kd” value was “no binding seen”. In the case of B21, the “apparent Kd” value is reported as “no binding seen”. In the case of B22, the “apparent Kd” value is reported as “no binding seen”. For B23, the “apparent Kd” value was “no binding seen”. In the case of B24, the “apparent Kd” value is reported as “no binding seen”.
